# This is a sample that favours compounds with a hit; in the whole collection about 7.3% have one here.
# 3T3 cytotox = Cytotoxic Profiling in NIH 3T3 Cell Line of Diverse Libraries Using Quantitative High-Throughput Screening | NIH 3T3 viability, CellTiter-Glo ATP luminescence, 48-72 h | Potency, µM (top dose mostly 96.7 µM), without a hit: at the highest dose activity change, negative = cytotoxicity, hits mostly inhibitors | 94,000 tested, 4.3% active | AID 1345082, 2018; also: potency is read from the fitted curve at half-maximal effect; nearly all actives have a fitted effect of over 55% in size
#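 Cells were seeded at 400 per well, treated with pin-transferred compound, and kept 48 or 72 hr at 37 °C before CellTiter-Glo addition and luminescence imaging of cellular ATP.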
# IP6K1 inhibitor = Primary qHTS assay for small molecule inhibitors of Inositol hexaphosphate kinase 1 (IP6K1); IP6K1 kinase, ADP-Glo luminescence, 2 h; hits give low values; Inositol hexakisphosphate kinase 1 (Homo sapiens), Q92551; 140,000 tested, 0.81% active; activity change, % (series mostly up to about 58 µM); in the data active = activity change below about -25%
#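 ADP-Glo luminescence measures ADP made by human IP6K1 during a 2 h RT reaction with ATP/IP6 (mix at 1.3 mM/130 uM); top library doses 57.5 and 19.1 uM final.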
# HEK293 viab = GF-AFC viability counterscreen for inhibitors of alpha-synuclein gene (SNCA) expression; HEK-293-SNCA-luc viability, GF-AFC fluorescence, 24 h; Potency, µM (titrated, usually from 57.1 µM), inactives show at the top dose activity change, negative = cytotoxicity, hits mostly cytotoxic; 150,000 tested, 0.12% active;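 also: potency is read from the fitted curve at half-maximal effect; 0% = DMSO-treated cells and -100% = medium-only wells without cells; nearly all actives have a fitted effect of over 30% in size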
#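 HEK-293-SNCA-luc cells (1500/well) plated 24 h, then exposed 24 h to a dilution series; GF-AFC added 30 min at 37C, fluorescence 405/540 nm; normalised to medium-only and DMSO wells, Hill fit.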
# FLuc inh = Firefly luciferase inhibition profiling of diverse chemical library using quantitative high-throughput screening | Luciferin 4-monooxygenase (Photinus pyralis), P08659 | purified P. pyralis luciferase, luminescence, biochemical | Potency, µM (highest dose often 115 µM), hits mostly inhibitors | 76,000 tested, 2.5% active | AID 1347043, 2019; also: potency is read from the fitted curve at half-maximal effect; nearly all actives have a fitted effect of over 65% in size
# Target sequence (P08659 whole entry, looked up): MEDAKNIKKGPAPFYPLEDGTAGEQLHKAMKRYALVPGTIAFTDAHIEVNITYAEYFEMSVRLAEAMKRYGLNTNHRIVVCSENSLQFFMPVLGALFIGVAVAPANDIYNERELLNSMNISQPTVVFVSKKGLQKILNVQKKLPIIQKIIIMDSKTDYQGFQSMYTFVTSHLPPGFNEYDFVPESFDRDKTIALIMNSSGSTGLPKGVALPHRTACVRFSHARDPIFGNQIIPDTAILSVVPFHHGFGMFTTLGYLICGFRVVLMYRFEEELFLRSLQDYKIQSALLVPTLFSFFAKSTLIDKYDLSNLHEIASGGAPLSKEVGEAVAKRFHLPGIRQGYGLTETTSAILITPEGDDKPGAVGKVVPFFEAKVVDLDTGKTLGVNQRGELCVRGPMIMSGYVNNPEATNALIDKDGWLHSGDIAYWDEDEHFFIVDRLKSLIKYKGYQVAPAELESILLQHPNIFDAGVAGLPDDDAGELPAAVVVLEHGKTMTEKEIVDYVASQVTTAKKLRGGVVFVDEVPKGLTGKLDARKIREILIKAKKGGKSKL
#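 Purified 10nM P. pyralis luciferase with 10uM D-luciferin and 10uM ATP in 50mM Tris acetate pH 7.5, 10mM Mg acetate, 0.01% Tween-20, 0.05% BSA. qHTS titration; luminescence read by CCD imager.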
# SNCA expr inh = Primary qHTS assay for inhibitors of alpha-synuclein gene (SNCA) expression; Potency, µM (doses to about 57.2 µM), inactives show at the top dose activity change, negative = inhibition, actives largely listed as inhibitors; HEK-293 SNCA-luciferase knock-in, luminescence, 24 h; 140,000 tested, 0.17% active; AID 1671194, 2021;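 also: potency is read from the fitted curve at half-maximal effect; plate controls were DMSO cells for no effect and cell-free wells for full effect; nearly all actives have a fitted effect of over 45% in size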
# HEK cytotox = Cytotoxic Profiling in HEK 293 Cell Line of Diverse Libraries Using Quantitative High-Throughput Screening | HEK 293 viability, ATP luminescence (CellTiter-Glo), 48-72 h | Potency, µM (doses to about 115 µM), for inactives: at the highest dose activity change, negative = cytotoxicity, most hits filed as inhibitors | 94,000 tested, 6.6% active | AID 1345083, 2018; also: potency is read from the fitted curve at half-maximal effect; nearly all actives have a fitted effect of over 60% in size
#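 HEK 293 cells at 250 cells/well were exposed to compounds by pintool transfer for 48 or 72 hr at 37 degree Celsius, 5% CO2. Viability was read as ATP-coupled luminescence with CellTiter-Glo after 10 min at room temperature.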
# Starred values were filed as active, the others as inactive; i = inactive; ? = inconclusive; . = no result shown; ! = a repeat was not active; [ ] = another dose, or the depositor's remark. Unless noted, calls follow the shape of the dose curve; as a rule, active = well fitted curve in the direction sought with a large enough effect; inconclusive = small, poorly fitted or top-dose-only effect, or another doubt; inactive = no such curve, though single readings can be large; an effect the other way counts as inactive or inconclusive. Unless noted, % is scaled to controls: 0 for no effect and ±100 for the full control effect.
SMILES,3T3 cytotox,IP6K1 inhibitor,HEK293 viab,FLuc inh,SNCA expr inh,HEK cytotox
Cc1noc(C)c1C(=O)N1CC(N(C)Cc2cccnc2)C1,4%,1,12%,i,-5%,17%
COc1cccc(-c2cc(C(=O)NCCCNC(=O)OC(C)(C)C)c3cnn(C)c3n2)c1,?,8,.,.,.,?
COC(=O)C1=C(C)N=C2SC=C(CC(=O)NCc3cccc(F)c3)N2C1c1ccccc1OC (centres undefined),?,19,14%,i,9%,?
COc1nc2nc(CCc3ccccc3)n(C)c2cc1-c1cccc(CO)c1,?,3,-22%[87.6 µM],71µM*,49%[87.6 µM],?
O=C(Nc1ccc2c(c1)OCCO2)N1CCC(Cc2noc(C3CCOCC3)n2)C1 (centres undefined),-35%,-8,-15%,18µM*,?,-7%
CC(C)(C(=O)NCCC1COc2ccccc2O1)N1CCOCC1 (centres undefined),0%,3,0%,i,-11%,-9%
Cc1ccc2nc(C3CCCN(Cc4ccccc4)C3)[nH]c(=O)c2c1 (centres undefined),?,3,-4%[87.6 µM],i,-5%[87.6 µM],63µM*!
CCOCC1(C)COc2ccc(C(=O)NCCc3ccccc3)cc2N1 (centres undefined),?,-10,7%[87.6 µM],22µM*,71%[87.6 µM],?
COc1ccc(OC)c(CNC(=O)c2nn(C)c3c2CSc2ccccc2-3)c1,.,35,11%,.,-6%,.
CC(=O)N1CCCN(c2nccc(Nc3ccc(C)cc3)n2)C1,?,1,-15%[12.5 µM],.,129%[87.6 µM],?
O=C(NCCc1ccc(Cl)cc1)c1ccc2nc(-c3cccnc3Cl)oc2c1,?,2,-2%[87.6 µM],.,66%[87.6 µM],?
O=C(C[C@@H]1CCNC[C@@H]1Cc1cc(CN2CCOCC2)on1)N1CCC(Cc2ccccc2)CC1,-17%,-3,1%,i,13%,-29%
O=C(N[C@H]1CCN2C(=O)c3ccccc3NC(=O)[C@H]12)c1cccc(F)c1,-7%[138 µM],7,-3%[87.6 µM],i,-26%[87.6 µM],1%[172 µM]
Cc1cccc(-n2nc(C)c(CCC(=O)N(C)C(C)C)c2Oc2ccc(F)cc2F)c1,40µM*,-4,-1%,i,-6%,?
O=C(C1CCOCC1)N1CCC(Oc2ccccc2-c2nc(-c3ccccc3)no2)C1 (centres undefined),?,-15,-25%,i,1%,32µM*
N#CC1CCN(C(=O)c2nc3sccn3c2Br)CC1,-5%[138 µM],-8,0%[87.6 µM],i,-4%[87.6 µM],-14%[172 µM]
CC(C)(C)NC(=O)C[C@@H]1CCNC[C@@H]1Cc1cc(CC2CCCCC2)on1,35µM*,12,-29%[87.6 µM],i,35%[87.6 µM],45µM*
CC(=O)c1ccc(NC(=O)Cn2c(-c3ccc(Cl)cc3)nc(C)cc2=O)cc1,?,11,-19%,i,0%,45µM*
CNC(=O)[C@@H]1CN(C(=O)c2n[nH]c3ccccc23)C[C@H]1c1nc(C)no1,i,9,9%,i,-6%,i
Cc1noc2c(N3CC[S+](=O)([O-])CC3)cc(-c3ccccc3)nc12,?,-9,-2%[87.6 µM],i,2%[87.6 µM],2%[172 µM]
Cc1ccccc1NCc1nc2c(n1Cc1ccccc1)C(=O)N(CCOc1ccccc1)CCN2,32µM*,4,-11%,i,-16%,?
CC(C)(C)c1oc(C(N)=O)cc1CN1CCCC(CO)(CC2CC2)C1 (centres undefined),-18%,27,-11%,i,20%,-17%
O=C(c1cccc(C(F)(F)F)c1)N1CC(=O)N(C2CCCCC2)CC(O)C1 (centres undefined),-22%,-2,.,.,.,?
Cc1cnc(CCNS(=O)(=O)c2ccccc2)n1CC1CC1,-6%,-5,17%,i,34%,-7%
Cc1cn2nc(C(=O)N3CCC(C)CC3)cc2c(N(C)Cc2ccccc2)n1,35µM*,-2,-11%,i,14%,?
SMILES,3T3 cytotox,IP6K1 inhibitor,HEK293 viab,FLuc inh,SNCA expr inh,HEK cytotox
CC(=O)Nc1ccc(C(=O)N2CCC3(CC2)N=C(c2ccccc2)NO3)cc1,0%,-14,-18%,35µM*,180%,-1%
O=C(NCc1ccc(C(F)(F)F)cc1)C1CCCN(Cc2cccc(-c3ccsc3)c2)C1 (centres undefined),35µM*,6,.,.,.,?
O=C(c1cccc2c1CCN2C(=O)Nc1ccccc1)N1CCN(c2ccccc2)CC1,-17%,-3,-28%,28µM*,54%,?
CCc1ccc(NC(=O)Cn2c(N3CCC(C)CC3)nc(C)cc2=O)cc1,?,16,-2%,i,-17%,45µM*
CN1CCC(N[C@H]2C[C@@H](Cc3cc(C(C)(C)C)on3)C2(C)C)CC1,50µM*,-5,-14%[87.6 µM],i,3%[87.6 µM],28µM*
COc1ccc(OC)c(CNC(=O)COc2ccc(NC(=O)C3CC3)cn2)c1,-1%,-1,8%,i,17%,10%
c1cc(-c2cc(-c3ccncc3)c3cncn3c2)c2[nH]ncc2c1,-45%[138 µM],-5,-17%[87.6 µM],i,?,-45%[172 µM]
O=C1c2cc(N3CCOCC3)nc(-c3cccc(CO)c3)c2CN1Cc1ccccc1,-80%[138 µM],3,-13%[87.6 µM],i,-9%[87.6 µM],79µM*
COc1cc(F)ccc1-c1cn(C)c(=O)n2cc(CN3CCOCC3)nc12,112µM*,2,-2%[87.6 µM],i,27%[87.6 µM],-8%[172 µM]
CCCn1cc(CNC(=O)c2cc3c(s2)CCC(C)C3)cn1 (centres undefined),?,-13,-9%,32µM*,39%,?
c1cc(CNC[C@H]2Cn3cc(-c4ccc5c(c4)OCCCO5)nc3CO2)ccn1,-20%[138 µM],26,3%[87.6 µM],45µM*,185%[87.6 µM],-18%[172 µM]
COc1ccccc1-c1cc(C(=O)NCc2ccccc2)nn2cnnc12,?,16,1%,.,-11%,?
O=C(Nc1ccccc1)N1CCCC(C(=O)N2CCC(c3nc4ncccc4[nH]3)C2)C1 (centres undefined),i,1,3%,.,-8%,i
COc1cccc(C(=O)N2CCn3c(nn(-c4ccc(C)cc4)c3=O)C2)c1,?,-2,6%,i,-6%,?

# Bioassay records (PubChem BioAssay)
